The values below come from PubChem BioAssay (NCATS).

Each structure is given as a SMILES string. Results filed as inconclusive are left out. Unmarked numbers belong to inactive results. Activity calls are given as the source filed them. The call rests on the fitted dose curve; in most records, active means well fitted inhibition curve with a large enough effect; inconclusive means small, poorly fitted or top-dose-only effect; inactive means no such curve, though single readings can be large or run the other way.
Potency means the concentration at half of the fitted maximal effect.

RecQ-like DNA helicase BLM (Homo sapiens), sequence (P54132 whole entry, looked up): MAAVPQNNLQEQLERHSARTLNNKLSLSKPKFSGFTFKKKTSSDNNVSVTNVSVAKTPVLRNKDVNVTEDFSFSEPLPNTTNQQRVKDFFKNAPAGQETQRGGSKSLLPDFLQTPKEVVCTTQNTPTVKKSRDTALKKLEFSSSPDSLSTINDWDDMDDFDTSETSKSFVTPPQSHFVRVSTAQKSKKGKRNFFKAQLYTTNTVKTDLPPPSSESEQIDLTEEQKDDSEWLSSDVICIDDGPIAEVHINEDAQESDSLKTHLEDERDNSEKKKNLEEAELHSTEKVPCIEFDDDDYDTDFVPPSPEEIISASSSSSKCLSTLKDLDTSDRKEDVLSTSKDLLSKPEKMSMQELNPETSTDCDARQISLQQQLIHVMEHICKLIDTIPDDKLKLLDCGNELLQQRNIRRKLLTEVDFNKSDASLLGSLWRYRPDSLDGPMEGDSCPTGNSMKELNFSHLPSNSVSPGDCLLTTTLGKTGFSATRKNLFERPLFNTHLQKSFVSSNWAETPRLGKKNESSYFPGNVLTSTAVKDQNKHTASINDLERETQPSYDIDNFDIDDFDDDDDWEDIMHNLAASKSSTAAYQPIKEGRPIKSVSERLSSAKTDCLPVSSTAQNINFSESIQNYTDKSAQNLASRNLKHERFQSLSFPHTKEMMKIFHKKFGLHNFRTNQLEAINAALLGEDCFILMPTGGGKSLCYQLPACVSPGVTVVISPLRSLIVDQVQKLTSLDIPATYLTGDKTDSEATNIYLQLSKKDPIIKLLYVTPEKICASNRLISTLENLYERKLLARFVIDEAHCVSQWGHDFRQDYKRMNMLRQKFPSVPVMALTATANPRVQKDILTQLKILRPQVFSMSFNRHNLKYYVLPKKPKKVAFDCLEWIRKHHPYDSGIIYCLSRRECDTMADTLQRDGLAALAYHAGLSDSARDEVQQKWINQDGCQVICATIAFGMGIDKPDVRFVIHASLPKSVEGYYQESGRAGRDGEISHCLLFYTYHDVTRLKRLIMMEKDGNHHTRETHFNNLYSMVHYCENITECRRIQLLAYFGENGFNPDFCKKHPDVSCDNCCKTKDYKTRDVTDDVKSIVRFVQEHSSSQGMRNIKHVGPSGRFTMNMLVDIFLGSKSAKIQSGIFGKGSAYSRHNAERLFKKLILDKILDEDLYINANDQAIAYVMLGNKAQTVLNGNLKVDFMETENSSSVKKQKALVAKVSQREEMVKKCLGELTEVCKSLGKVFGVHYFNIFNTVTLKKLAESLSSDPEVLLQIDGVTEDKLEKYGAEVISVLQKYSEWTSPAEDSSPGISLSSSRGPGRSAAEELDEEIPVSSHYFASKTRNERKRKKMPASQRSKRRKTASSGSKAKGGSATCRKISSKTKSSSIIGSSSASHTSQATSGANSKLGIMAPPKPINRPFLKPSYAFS

The experiment concerns the target RecQ-like DNA helicase BLM (Homo sapiens) (UniProt P54132). The experiment in a line: qHTS Validation Assay for Inhibitors of Bloom's syndrome helicase (BLM) (AID 2364). Conditions: BLM helicase DNA unwinding, fluorescence, in vitro; series mostly up to 57.1 µM; activity change, negative = inhibition: at the top concentration. From the text: Survival of cells and the faithful propagation of the genome depend on elaborate mechanisms of detecting and repairing DNA damage. Treatment of advanced cancer relies on radiation therapy or chemotherapy, which kill cancer cells by causing extensive DNA damage. It is often found, that cancer cells develop resistance to therapy through enhanced activity of DNA repair functions; this has led to an increased interest in developing drugs that interfere with DNA repair, which could sensitize cancer cells to conventional therapy.
This validation qHTS assay pertains to human BLM, which is important in resolving abnormal DNA structures formed during replication or homologous recombination. Shutting down the expression of BLM leads to chromosomal instability and higher radiation sensitivity in cultured cells.
The validation assay was a fluorescence quenching based kinetic qHTS for BLM Helicase DNA unwinding. The activity was measured as ATP-dependent separation of a 20-bp DNA duplex extended by 30-nt single-stranded tails (forked duplex). The forked DNA substrate was tagged with rhodamine fluorophore (carboxytetramethyl rhodamine, TAMRA) and BHQ-2 (Black Hole Quencher 2) dark quencher. Strand separation results in an increase in the fluorescence of TAMRA (excitation 525 nm, emission 598 nm). This substrate construct operates in a red-shifted region where very few compound library members have been noted to fluoresce (PubChem AIDs 593 and 594). An additional feature of the assay is the inclusion of 2.5 ug/ml poly (dIdC), to reduce interference by compounds such as DNA intercalators, a major source of false inhibitors.
Ian Hickson, University of Oxford
Opher Gileadi, Structural Genomics Consortium, University of Oxford
Screening Center PI: Austin, C.P.
Screening Center: NIH Chemical Genomics Center [NCGC]
Three uL of reaction buffer (25 mM Tris-HCl (pH 8.0), 5 mM NaCl, 2 mM MgCl2, 1mM DTT, 0.01% Tween- 20, and 2.5 ug/ml poly(dI-dC), including enzyme (50 nM BLM), were dispensed into a 1536-well Greiner black assay plate via solenoid-valve based nanoliter dispensers. Compounds (23 nl each in columns 5-48) and control (23 nl each in column 2 as dose-response) were transferred via a Kalypsys pintool equipped with a 1536-pin array. The plates were incubated for 15 min at room temperature, and then 1 ul of substrates (200 nM DNA and 2 mM ATP, final concentrations) was added to start the reaction. The plate was transferred into a ViewLux high-throughput CCD imager where the reaction progress was measured in a discontinuous kinetic mode (two reads spaced 2 hours apart, with intermediate room temperature incubation of the covered assay plate) by using standard red-fluorescence optics (excitation filter 525 nm, emission filter 598 nm). Enzyme-free and vehicle (DMSO) controls were included for signal normalization.
Background: qHTS replaces the single test concentration by a dilution series.
Consider `O=C(OCCN1CCCCC1)c1c[nH]c2ccccc12`, for which the “activity change, negative = inhibition” value is 5.16%.
Regarding `NCCNS(=O)(=O)c1cccc2cnccc12`, the “activity change, negative = inhibition” value is -0.34%.
`Cc1cccc(C)c1NC(=O)C[N+](C)(C)C`: the “activity change, negative = inhibition” value is -9.1%.
`Cn1cnc2c(NC3CCCC3)ncnc21`: the “activity change, negative = inhibition” value is -5.16%.
Take `Nc1c(S(=O)(=O)O)cc(Nc2ccc(Nc3nc(Cl)nc(Nc4ccc(S(=O)(=O)O)cc4)n3)c(S(=O)(=O)O)c2)c2c1C(=O)c1ccccc1C2=O`: the Potency was 6.31 µM (active).
Consider `NC(CCC(=O)NCS(=O)(=O)O)C(=O)O` (centres undefined), for which the “activity change, negative = inhibition” value is -9.78%.
In the case of `CN(C)CCCCSC(=N)N`, the “activity change, negative = inhibition” value is -0.196%.
`CC(C)=CCC/C(C)=C/CC/C(C)=C/CSc1ccccc1C(=O)O`: the Potency is 31.6 µM (active).
As for `COc1[nH]c2ccc(F)cc2c1C(=O)OCC1CCN(CCNS(C)(=O)=O)CC1`, the “activity change, negative = inhibition” value was 6.36%.
Regarding `Cc1cccc(/C=C/c2ccccc2)n1`, the “activity change, negative = inhibition” value is -7.54%.
Still for that read-out and setting: next, `CC(N)=NCc1cccc(CN)c1`: 6.27%; `NCCCCCCNS(=O)(=O)c1cccc2c(Cl)cccc12`: 9.93%.
Still for that read-out and setting: next, `Cc1ccc(OCC(O)C(C)NC(C)C)c2c1CCC2` (centres undefined): 0.446%; `O=S(=O)(NCCNC/C=C/c1ccc(Br)cc1)c1cccc2cnccc12`: 1.54%.
